From PubChem BioAssay (Tox21)
Values joined by “and” are separate entries in the source; they are usually repeats but may differ in a detail not shown here. Equal values may be shown once. Records with an inconclusive call do not appear. Entries that show only a call come without a potency. Where a structure was tested more than once in an assay, its records may differ in their call. Active and inactive are the calls of the source. Unless noted, calls follow the shape of the dose curve; as a rule, active = well fitted curve in the direction sought with a large enough effect in the repeat runs; inconclusive = weak or mixed curves; inactive = no such curve, though single readings can be large; an effect the other way counts as inactive or inconclusive.

Legend:
[1] = biological target: Aryl hydrocarbon receptor (Homo sapiens) (UniProt P35869); assay: qHTS assay to identify small molecule that activate the aryl hydrocarbon receptor (AhR) signaling pathway (AID 743085); also: nearly all actives have a fitted effect of over 15% in size; also: potency is read from the fitted curve at half-maximal effect;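 as to activation: HG2L7.5c1 human HepG2 liver cells with stably integrated DRE-driven firefly reporter; series mostly up to about 70 µM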
Sequence of Aryl hydrocarbon receptor (Homo sapiens) (P35869 whole entry, looked up): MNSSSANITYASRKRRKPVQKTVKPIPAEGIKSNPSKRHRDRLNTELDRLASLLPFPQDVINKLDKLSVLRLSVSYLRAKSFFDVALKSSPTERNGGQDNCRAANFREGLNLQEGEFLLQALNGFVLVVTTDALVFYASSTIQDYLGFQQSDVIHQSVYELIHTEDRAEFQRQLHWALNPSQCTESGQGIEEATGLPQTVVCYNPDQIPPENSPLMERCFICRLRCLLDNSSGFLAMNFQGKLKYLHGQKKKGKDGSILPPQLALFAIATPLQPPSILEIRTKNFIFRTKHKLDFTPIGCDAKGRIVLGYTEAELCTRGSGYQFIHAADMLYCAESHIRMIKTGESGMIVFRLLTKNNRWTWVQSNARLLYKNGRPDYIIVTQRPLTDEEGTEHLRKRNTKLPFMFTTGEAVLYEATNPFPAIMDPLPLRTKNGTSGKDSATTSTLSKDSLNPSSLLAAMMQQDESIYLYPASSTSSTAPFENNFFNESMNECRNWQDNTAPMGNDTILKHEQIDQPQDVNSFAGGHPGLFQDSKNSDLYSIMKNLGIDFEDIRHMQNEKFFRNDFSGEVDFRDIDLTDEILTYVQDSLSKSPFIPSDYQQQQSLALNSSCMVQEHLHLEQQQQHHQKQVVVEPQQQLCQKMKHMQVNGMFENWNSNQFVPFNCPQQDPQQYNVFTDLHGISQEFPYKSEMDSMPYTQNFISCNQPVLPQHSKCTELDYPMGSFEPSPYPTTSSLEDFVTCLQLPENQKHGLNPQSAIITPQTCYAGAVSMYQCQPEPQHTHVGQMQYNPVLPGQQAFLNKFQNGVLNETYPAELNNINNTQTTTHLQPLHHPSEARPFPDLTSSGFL
Procedure, shortened: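 24 h compound exposure, 37C, HepG2-derived HG2L7.5c1 cells with DRE-responsive luciferase. Readouts: fluorescence viability, then luminescence at room temperature after 30 min.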

[2] = biological target: Peroxisome proliferator-activated receptor gamma (Homo sapiens) (UniProt P37231); assay: qHTS assay to identify small molecule agonists of the peroxisome proliferator-activated receptor gamma (PPARg) signaling pathway (AID 743094; active = well fitted activation curve with a large enough effect in the signal ratio in the repeat runs, not every such curve was filed as active; the % refers to the signal ratio; also: potency is read from the fitted curve at half-maximal effect)
Sequence of Peroxisome proliferator-activated receptor gamma (Homo sapiens) (P37231 whole entry, looked up): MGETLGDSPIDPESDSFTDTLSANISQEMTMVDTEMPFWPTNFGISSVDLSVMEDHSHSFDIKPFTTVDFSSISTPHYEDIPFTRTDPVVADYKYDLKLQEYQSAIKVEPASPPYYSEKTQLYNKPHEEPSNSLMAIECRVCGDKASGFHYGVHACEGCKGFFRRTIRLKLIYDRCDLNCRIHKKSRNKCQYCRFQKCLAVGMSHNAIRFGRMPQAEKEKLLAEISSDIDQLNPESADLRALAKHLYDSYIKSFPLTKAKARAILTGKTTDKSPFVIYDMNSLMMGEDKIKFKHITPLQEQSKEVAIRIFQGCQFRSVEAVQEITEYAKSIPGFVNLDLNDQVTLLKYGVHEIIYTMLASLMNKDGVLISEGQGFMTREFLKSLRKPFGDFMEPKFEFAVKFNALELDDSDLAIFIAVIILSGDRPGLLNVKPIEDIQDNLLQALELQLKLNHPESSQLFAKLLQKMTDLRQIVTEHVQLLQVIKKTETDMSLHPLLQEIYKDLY
Procedure, shortened: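 GeneBLAzer PPARg UAS-bla HEK293H cells carrying a stably integrated beta-lactamase reporter were pre-incubated 5 h at 37C, then exposed to compounds in DMSO for 17 h at 37C; LiveBLAzer B/G FRET substrate was added for 1 h at room temperature and fluorescence read.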

[3] = qHTS assay to identify small molecule antagonists of the peroxisome proliferator-activated receptor gamma (PPARg) signaling pathway - cell viability counter screen (AID 743194); also: nearly all actives have a fitted effect of over 55% in size
Procedure, shortened: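 Viability was measured as CellTiter-Glo luminescence in GeneBLAzer PPARg UAS-bla HEK293H cells. These cells had been exposed 17 h at 37 C to compounds together with rosiglitazone at 50 nM final, with the beta-lactamase readout taken in the same wells.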

[4] = qHTS assay for small molecule agonists of the antioxidant response element (ARE) signaling pathway - cell viability counter screen (AID 743203; calls by dose curve; also: nearly all actives have a fitted effect of over 55% in size; also: potency is read from the fitted curve at half-maximal effect)
Procedure, shortened: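 CellSensor ARE-bla HepG2 cells, 2,000 per well, rested 5 hrs at 37C/5% CO2, then exposed to compound in DMSO for 16 hrs; viability read as CellTiter-Glo luminescence after 30 min at room temperature, in the reporter wells.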

[5] = qHTS assay for small molecule activators of the heat shock response signaling pathway - cell viability counter screen (AID 743209); also: nearly all actives have a fitted effect of over 50% in size
Procedure, shortened: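 CellSensor HSE-bla HeLa cells, plated overnight at 37 C/5% CO2, were exposed to compounds in DMSO for 5 h at 37 C. Viability was then read in the same wells by CellTiter-Glo luminescence after 30 min at room temperature.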

[6] = qHTS assay for small molecule activators of the heat shock response signaling pathway (AID 743210; active = well fitted activation curve with a large enough effect in the signal ratio in the repeat runs, with a control signal flat, not every such curve was filed as active; the % refers to the signal ratio; also: potency is read from the fitted curve at half-maximal effect;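 as to activation: HeLa cells with beta-lactamase reporter driven by heat shock elements; series mostly up to about 63 µM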)
Procedure, shortened: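 HeLa HSE-bla cells, overnight plating; cpd in DMSO 5 h, 37 C; LiveBLAzer B/G FRET substrate 2.5 h RT; fluorescence intensity read.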

[7] = qHTS assay to identify small molecule agonists of the peroxisome proliferator-activated receptor delta (PPARd) signaling pathway - cell viability counter screen (AID 743211); also: nearly all actives have a fitted effect of over 55% in size; also: potency is read from the fitted curve at half-maximal effect
Procedure, shortened: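 Luminescent ATP viability assay (CellTiter-Glo, 30 min RT) in UAS-bla HEK293H cells carrying the PPAR delta reporter construct, 3000 cells/well, after a 17 h compound treatment at 37 C.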

[8] = biological target: Peroxisome proliferator-activated receptor delta (Homo sapiens) (UniProt Q03181); assay: qHTS assay to identify small molecule agonists of the peroxisome proliferator-activated receptor delta (PPARd) signaling pathway (AID 743212; calls by dose curve; also: potency is read from the fitted curve at half-maximal effect)
Sequence of Peroxisome proliferator-activated receptor delta (Homo sapiens) (Q03181 whole entry, looked up): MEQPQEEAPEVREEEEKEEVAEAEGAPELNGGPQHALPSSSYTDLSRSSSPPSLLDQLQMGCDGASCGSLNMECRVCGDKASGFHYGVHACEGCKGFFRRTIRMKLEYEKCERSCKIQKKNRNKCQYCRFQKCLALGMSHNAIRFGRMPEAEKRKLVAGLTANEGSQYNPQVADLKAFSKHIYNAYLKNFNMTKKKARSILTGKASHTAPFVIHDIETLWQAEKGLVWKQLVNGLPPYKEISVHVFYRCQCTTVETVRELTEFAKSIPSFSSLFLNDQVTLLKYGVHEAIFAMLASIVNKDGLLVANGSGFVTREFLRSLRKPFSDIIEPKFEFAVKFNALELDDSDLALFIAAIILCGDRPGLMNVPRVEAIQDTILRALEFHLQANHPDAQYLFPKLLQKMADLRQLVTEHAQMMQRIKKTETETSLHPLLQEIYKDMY
Procedure, shortened: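 HEK293H PPARd-bla cells; 5 h preincubation 37 C/5% CO2; compound (DMSO) 37 C; LiveBLAzer B/G FRET substrate 2 h RT; fluorescence intensity.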

[9] = qHTS assay to identify small molecule antagonists of the peroxisome proliferator-activated receptor delta (PPARd) signaling pathway - cell viability counter screen (AID 743213); also: nearly all actives have a fitted effect of over 50% in size; also: potency is read from the fitted curve at half-maximal effect
Procedure, shortened: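 Cytotoxicity counter screen: CellTiter-Glo luminescence read 30 min after addition, in the same wells as the reporter assay. There, PPARd UAS-bla HEK293H cells (3000/well) were treated 17 h at 37 C with compound and 300 nM L165041.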

[10] = biological target: Peroxisome proliferator-activated receptor delta (Homo sapiens) (UniProt Q03181); assay: qHTS assay to identify small molecule antagonists of the peroxisome proliferator-activated receptor delta (PPARd) signaling pathway (AID 743215; active = well fitted inhibition curve with a large enough effect in the signal ratio in the repeat runs, not every such curve was filed as active; the % refers to the signal ratio;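 also: cells stimulated with agonist L165041 at 300 nM final during compound exposure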; also: potency is read from the fitted curve at half-maximal effect)
Procedure, shortened: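 PPARd UAS-bla HEK293H cells were pre-incubated 5 h at 37 C, then given test compounds in DMSO plus agonist L165041 (300 nM final). After 17 h at 37 C, beta-lactamase FRET substrate was added; fluorescence read after 2 h at room temperature.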

[11] = qHTS assay to identify small molecule antagonists of the farnesoid-X-receptor (FXR) signaling pathway - cell viability counter screen (AID 743221; active = well fitted cell-killing curve with a large enough effect in the repeat runs, not every such curve was filed as active; also: nearly all actives have a fitted effect of over 50% in size; also: potency is read from the fitted curve at half-maximal effect)
Procedure, shortened: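 In GeneBLAzer FXR-UAS-bla HEK 293T cells stimulated with 50 uM chenodeoxycholic acid (final), compounds acted for 16 h at 37 C. Viability was assessed afterwards by CellTiter-Glo luminescence.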

[12] = biological target: Vitamin D3 receptor (Homo sapiens) (UniProt P11473); assay: qHTS assay to identify small molecule agonists of the vitamin D receptor (VDR) signaling pathway (AID 743222; calls by dose curve)
Sequence of Vitamin D3 receptor (Homo sapiens) (P11473 whole entry, looked up): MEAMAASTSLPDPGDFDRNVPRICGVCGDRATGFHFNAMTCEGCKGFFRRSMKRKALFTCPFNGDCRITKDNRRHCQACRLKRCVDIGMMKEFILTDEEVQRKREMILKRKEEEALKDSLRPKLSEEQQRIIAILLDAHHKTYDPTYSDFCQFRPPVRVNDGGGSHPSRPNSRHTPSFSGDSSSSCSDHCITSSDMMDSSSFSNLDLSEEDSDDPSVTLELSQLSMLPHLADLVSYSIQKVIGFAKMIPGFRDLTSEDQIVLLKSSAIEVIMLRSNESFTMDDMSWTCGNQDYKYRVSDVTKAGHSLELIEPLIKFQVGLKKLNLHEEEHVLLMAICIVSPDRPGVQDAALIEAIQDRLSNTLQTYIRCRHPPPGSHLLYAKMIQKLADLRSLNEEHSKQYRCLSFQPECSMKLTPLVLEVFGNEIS
Procedure, shortened: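 VDR-bla cells were plated 4 h at 37C/5% CO2, then exposed to compounds in DMSO for 16 h. After LiveBLAzer B/G FRET substrate addition and 2 h at room temperature, beta-lactamase reporter fluorescence was read.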

[13] = qHTS assay to identify small molecule agonists of the vitamin D receptor (VDR) signaling pathway - cell viability counter screen (AID 743224); also: nearly all actives have a fitted effect of over 50% in size; also: potency is read from the fitted curve at half-maximal effect
Procedure, shortened: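 VDR-bla cells were preincubated 4 h at 37C/5% CO2, then exposed to compounds for 16 h. After the 2 h room-temperature bla FRET read, CellTiter-Glo was added to the same wells and luminescence read after 30 min.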

[14] = qHTS assay to identify small molecule that activate the aryl hydrocarbon receptor (AhR) signaling pathway - cell viability counter screen (AID 743086); also: nearly all actives have a fitted effect of over 45% in size; also: potency is read from the fitted curve at half-maximal effect
Procedure, shortened: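 Cytotoxicity counter screen: CellTiter-Fluor signal (30 min, 37 C) in 4000 HepG2 cells/well carrying the DRE-luciferase reporter, following 24 h compound exposure at 37 C.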

[15] = qHTS assay for small molecule agonists of the antioxidant response element (ARE) signaling pathway (AID 743202; active = well fitted activation curve with a large enough effect in the signal ratio in the repeat runs, not every such curve was filed as active; the % refers to the signal ratio; also: potency is read from the fitted curve at half-maximal effect)
Procedure, shortened: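 Quantitative high-throughput format in HepG2 cells bearing an integrated ARE-beta-lactamase reporter. Compound exposure lasted 16 h at 37 C, and fluorescence was read 2 h after adding LiveBLAzer B/G substrate at room temperature.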

[16] = qHTS assay to identify small molecule agonists of the farnesoid-X-receptor (FXR) signaling pathway - cell viability counter screen (AID 743218); also: nearly all actives have a fitted effect of over 45% in size; also: potency is read from the fitted curve at half-maximal effect
Procedure, shortened: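 FXR-UAS-bla HEK 293T cells, plated 5 h at 37 C, were exposed to compounds for 16 h at 37 C. CellTiter-Glo was then added to the same wells as the bla readout; luminescence read after 30 min at room temperature.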

[17] = biological target: Vitamin D3 receptor (Homo sapiens) (UniProt P11473); assay: qHTS assay to identify small molecule antagonists of the vitamin D receptor (VDR) signaling pathway (AID 743223; active = well fitted inhibition curve with a large enough effect in the signal ratio in the repeat runs, not every such curve was filed as active; the % refers to the signal ratio)
Procedure, shortened: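 Agonist 1alpha,25-dihydroxyvitamin D3 (3 nM in well) was added with each compound to VDR-bla cells preincubated 4 h. Cells stood 16 h at 37C, then FRET substrate 2 h at room temperature; fluorescence intensity recorded.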

[18] = biological target: Peroxisome proliferator-activated receptor gamma (Homo sapiens) (UniProt P37231); assay: qHTS assay to identify small molecule antagonists of the peroxisome proliferator-activated receptor gamma (PPARg) signaling pathway (AID 743191; calls by dose curve; also: nearly all actives have a fitted effect of over 30% in size; also: potency is read from the fitted curve at half-maximal effect)
Procedure, shortened: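 Beta-lactamase reporter under UAS control in HEK293H PPARg-bla cells; compound treatment 17 h at 37C. Read-out: fluorescence intensity after 1 h room-temperature incubation with LiveBLAzer B/G FRET substrate.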

[19] = biological target: Bile acid receptor (Homo sapiens) (UniProt Q96RI1); assay: qHTS assay to identify small molecule antagonists of the farnesoid-X-receptor (FXR) signaling pathway (AID 743217; active = well fitted inhibition curve with a large enough effect in the signal ratio in the repeat runs, not every such curve was filed as active; the % refers to the signal ratio; also: potency is read from the fitted curve at half-maximal effect)
Sequence of Bile acid receptor (Homo sapiens) (Q96RI1 whole entry, looked up): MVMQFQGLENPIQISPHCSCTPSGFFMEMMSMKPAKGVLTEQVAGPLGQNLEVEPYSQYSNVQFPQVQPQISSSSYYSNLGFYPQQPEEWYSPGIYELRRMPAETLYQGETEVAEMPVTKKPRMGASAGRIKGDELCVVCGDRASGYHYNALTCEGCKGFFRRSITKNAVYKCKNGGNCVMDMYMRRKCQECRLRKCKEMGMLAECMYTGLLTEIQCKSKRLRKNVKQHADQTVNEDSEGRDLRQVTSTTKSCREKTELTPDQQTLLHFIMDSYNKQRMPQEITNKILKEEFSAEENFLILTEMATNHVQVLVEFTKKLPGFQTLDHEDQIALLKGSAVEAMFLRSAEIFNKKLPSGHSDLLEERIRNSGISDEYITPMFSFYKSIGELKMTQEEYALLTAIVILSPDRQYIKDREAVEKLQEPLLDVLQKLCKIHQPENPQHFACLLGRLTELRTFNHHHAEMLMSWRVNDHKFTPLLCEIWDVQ
Procedure, shortened: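 FXR-UAS-bla HEK 293T cells pre-incubated 5 h at 37 °C, then exposed to compounds with chenodeoxycholic acid (50 uM final) for 16 h at 37 °C. Beta-lactamase reporter read by LiveBLAzer B/G FRET substrate fluorescence after 2 h at room temperature.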

[20] = biological target: Bile acid receptor (Homo sapiens) (UniProt Q96RI1); assay: qHTS assay to identify small molecule agonists of the farnesoid-X-receptor (FXR) signaling pathway (AID 743220; active = well fitted activation curve with a large enough effect in the signal ratio in the repeat runs, not every such curve was filed as active; the % refers to the signal ratio)
Procedure, shortened: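 Beta-lactamase reporter under UAS control in GeneBLAzer FXR HEK 293T cells (5000/well) measured with LiveBLAzer FRET substrate after 2 h at room temperature. Compound exposure lasted 16 h at 37C.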

| Structure (SMILES) | Potency [1] | Potency [2] | Potency [3] | Potency [4] | Potency [5] | Potency [6] | Potency [7] | Potency [8] | Potency [9] | Potency [10] | Potency [11] | Potency [12] | Potency [13] | Potency [14] | Potency [15] | Potency [16] | outcome [17] | Potency [18] | Potency [19] | Potency [20] |
| --- | --- | --- | --- | --- | --- | --- | --- | --- | --- | --- | --- | --- | --- | --- | --- | --- | --- | --- | --- | --- |
| Cc1oc(-c2ccccc2)nc1CCOc1cccc2c1ccn2CCC(=O)O | inactive | 17.4 nM (active) | inactive | inactive | inactive | inactive | inactive | 8.71 µM (active) | inactive | inactive | inactive | inactive | inactive |  |  |  |  |  |  |  |
| O=C1OC(CN2CCOCC2)CN1/N=C/c1ccc([N+](=O)[O-])o1 (stereo not given) | inactive |  | inactive | inactive | inactive | inactive | inactive | inactive | inactive | inactive | inactive | inactive | inactive | inactive | 29.8 µM (active) | inactive | inactive |  |  |  |
| C#Cc1cccc(Nc2ncnc3cc(OCCOC)c(OCCOC)cc23)c1 | 2.66 µM (active) |  | inactive | inactive | inactive | inactive | inactive | inactive | inactive |  | inactive |  | inactive |  |  | inactive |  | inactive | inactive | inactive |
| OCc1cc(C(O)CNCCCCCCOCCCCc2ccccc2)ccc1O (stereo not given) | 26.6 µM (active) and inactive |  | inactive |  | inactive | inactive | 26.6 µM (active) |  |  | inactive | inactive |  | inactive | 26.6 µM (active) and 13.3 µM (active) |  |  |  | inactive |  | inactive |
| O=C(OCCCCCCOC(=O)c1ccccc1)c1ccccc1 | inactive |  | inactive | inactive |  | 57.1 µM (active) |  | inactive |  |  | inactive |  | 43.6 µM (active) | inactive |  |  |  |  | inactive | inactive |
| Clc1ccc2c(c1)CCc1cccnc1C2=C1CCNCC1 | inactive |  | inactive |  |  | inactive | 26.6 µM (active) | inactive | 15 µM (active) | 29.8 µM (active) | 29.8 µM (active) | inactive |  |  |  |  |  | inactive | 29.8 µM (active) | inactive |
| CNCCCCOc1ccccc1Cc1ccccc1 | inactive | inactive | inactive | 29.8 µM (active) | inactive |  | 26.6 µM (active) |  | 13.3 µM (active) |  |  | inactive |  |  |  |  |  |  |  | inactive |
| CCCCCCCCCCCCCCCCCCOS(=O)(=O)O | inactive |  |  | 61.1 µM (active) |  |  | 49 µM (active) |  | 54.9 µM (active) |  |  | inactive | 54.9 µM (active) | inactive |  |  | inactive |  |  |  |
| CC/C=C\CCOC(=O)CC | inactive |  | inactive | inactive | inactive | inactive | inactive | inactive |  |  | inactive |  | inactive | inactive | inactive |  |  |  |  |  |
| Cc1oc2c(NC(=O)c3c(Cl)cccc3Cl)cccc2c1C(C)(C)O | 8.63 µM (active) |  | inactive |  | inactive |  |  | inactive |  | inactive | inactive |  |  | inactive |  | 21.9 µM (active) | inactive |  | 38.9 µM (active) | inactive |
| COc1cc(C(=O)OCCCN2CCCN(CCCOC(=O)c3cc(OC)c(OC)c(OC)c3)CC2)cc(OC)c1OC | inactive |  | inactive | inactive | inactive | inactive | inactive |  |  | inactive | inactive | inactive | inactive | inactive | 11.9 µM (active) | inactive |  |  |  |  |
| CC(=O)OC[C@H]1O[C@@H](n2ncc(=O)[nH]c2=O)[C@H](OC(C)=O)[C@@H]1OC(C)=O | inactive |  | inactive | inactive | inactive | inactive | inactive | inactive | inactive |  |  | inactive | inactive | inactive | inactive | inactive |  | 841 nM (active) |  | inactive |
| CN(C)CCN(Cc1ccc(Cl)cc1)c1ccccn1 | inactive | inactive |  | inactive | inactive | inactive |  | inactive |  | inactive | inactive | inactive |  |  | inactive |  | inactive |  | inactive | inactive |
| CC(C)OC(=O)C(C)N(C(=O)c1ccccc1)c1ccc(F)c(Cl)c1 (stereo not given) | inactive | inactive | inactive | inactive | inactive | inactive |  | inactive | inactive |  | inactive |  | inactive |  |  | inactive | inactive | inactive |  |  |
| COc1cccc(N(C)C(=S)Oc2ccc3c(c2)CCCC3)n1 | inactive |  | inactive | inactive | inactive |  |  | inactive |  | inactive | inactive | inactive | inactive | inactive |  |  | inactive |  |  |  |
| CN1C[C@H]2c3ccccc3Oc3ccc(Cl)cc3[C@@H]2C1 | 13.3 µM (active) | inactive |  | inactive | inactive |  |  | inactive |  | inactive | inactive | inactive | inactive |  |  | inactive |  | inactive | inactive | inactive |
| CCOc1ccc(O)cc1 | inactive |  | inactive | inactive | inactive | inactive | inactive | inactive |  | inactive | inactive | inactive |  | inactive | 61.1 µM (active) | inactive | inactive | inactive |  |  |
| CC(C)C[C@H]1C(=O)N2CCC[C@H]2[C@]2(O)O[C@](NC(=O)[C@@H]3C=C4c5cccc6[nH]c(Br)c(c56)C[C@H]4N(C)C3)(C(C)C)C(=O)N12 | inactive |  | inactive | inactive | inactive | inactive |  |  |  |  | inactive | inactive | inactive | 26.6 µM (active) | 4.13 µM (active) | inactive | inactive |  |  |  |
